Whole data set: some 18,000 sequences, median “log2 normalized intensity” near 0.39, cut for the highest 2% near 6.6. Shown is part of a subset that was picked to be rich in the highest values.

The target in this assay is T1, HNF4alpha2 (COS-7 nuclear extract) (Homo sapiens, UniProt P41235 1-474).
T1 sequence: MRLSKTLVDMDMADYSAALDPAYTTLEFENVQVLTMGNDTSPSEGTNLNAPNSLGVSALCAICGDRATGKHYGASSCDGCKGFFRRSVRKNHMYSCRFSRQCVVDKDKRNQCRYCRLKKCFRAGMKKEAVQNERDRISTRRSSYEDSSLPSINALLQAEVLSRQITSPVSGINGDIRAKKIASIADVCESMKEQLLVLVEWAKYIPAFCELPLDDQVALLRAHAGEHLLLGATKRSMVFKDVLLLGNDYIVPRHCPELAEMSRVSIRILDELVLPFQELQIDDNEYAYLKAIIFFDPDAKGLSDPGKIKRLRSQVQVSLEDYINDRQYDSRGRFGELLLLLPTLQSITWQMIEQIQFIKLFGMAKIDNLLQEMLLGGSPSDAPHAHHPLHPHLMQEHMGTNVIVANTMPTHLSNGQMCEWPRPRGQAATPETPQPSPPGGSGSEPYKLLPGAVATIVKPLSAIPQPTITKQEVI
Description: protein-binding microarray; COS-7 nuclear extract on double-stranded Agilent 4x180k PBM; binding buffer, salt, pH and temperature not given in the material; high values mean tight binding. To be noted: chain copies: 2; label: 3' end of strand 1 on the slide; dsDNA, one strand shown. In a few lines: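 The binding signal is Agilent software's gProcessedSignal after background correction and normalization. Arrays were a custom Agilent SurePrint G3 4x180k design of double-stranded ~60-nt oligonucleotides with ~44,000 test sequences in quadruplicate, probed with nuclear extracts of COS-7 cells transiently expressing a human HNF4α isoform. Scans were made at 2-µm resolution on an Agilent G2565CA scanner.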
As for “AGCGGCCTTCCCCTTTTTCTGTAAAGCTTTGCCTAGGGAGATTAGAGTATCGGTCGA”, the binding signal stood at 1.21 log2 normalized intensity.
The value for “GAGTTTAGGCATTCTTAGACACAGTCTGAGGCCTAGGGAGATTAGAGTATCGGTCGA” was -0.227 log2 normalized intensity; that for “ATGTGGGGAAACTGGACTGTAATTTGTGGTGCCTAGGGAGATTAGAGTATCGGTCGA” was 1.43 log2 normalized intensity; that for “CCTTATGACGGACAAAGGGCTCTCTCACCAGCCTAGGGAGATTAGAGTATCGGTCGA” was -0.701 log2 normalized intensity.
On to “AACATGGACTTTGTTGTTTGCCTCTGAAAAGCCTAGGGAGATTAGAGTATCGGTCGA”, for which the binding signal is 2.31 log2 normalized intensity.
The value for “TAATCAGCTTAAGCATACAGATTACATCTCGCCTAGGGAGATTAGAGTATCGGTCGA” was -0.798 log2 normalized intensity; that for “TTACTGGACTTGATCCATTCTACCCCTGTGGCCTAGGGAGATTAGAGTATCGGTCGA” was 2.73 log2 normalized intensity.
The value for “TGTCCCTCCTGACCTTTGGACTTGATAGAGGCCTAGGGAGATTAGAGTATCGGTCGA” was 9.11 log2 normalized intensity; that for “AGAAATGTTATCTCAGTAGACTAACGTATGGCCTAGGGAGATTAGAGTATCGGTCGA” was 0.476 log2 normalized intensity.
On to “GGATAATGATAAAGAGATTGGACTTTGGCCGCCTAGGGAGATTAGAGTATCGGTCGA”, for which the binding signal was 8.99 log2 normalized intensity.
In the case of “AACACTTACACCTGGGTGCTCCCTCCCCCTGCCTAGGGAGATTAGAGTATCGGTCGA” it was 4.36 log2 normalized intensity; in that of “CTGTGTCATCTGAACTCTGACCAACGCCTCGCCTAGGGAGATTAGAGTATCGGTCGA”, 2.73 log2 normalized intensity.
In the case of “ATGCTGGTCTCCTTGCCCCACCCCCCACCCGCCTAGGGAGATTAGAGTATCGGTCGA” it was 7.6 log2 normalized intensity; in that of “GAGTTGGGGACAAAGTTCAAGGTCCAGCCTGCCTAGGGAGATTAGAGTATCGGTCGA”, 5.28 log2 normalized intensity; in that of “AACAGTGAATGTTTCGTAATATTTAGGTGTGCCTAGGGAGATTAGAGTATCGGTCGA”, 1.49 log2 normalized intensity.
Take “AGAAAGACATGTTTCTAACTGCCCGCATTCGCCTAGGGAGATTAGAGTATCGGTCGA”: the binding signal is 0.246 log2 normalized intensity.
In the case of “GACATAACACAGGTGACCTTTGCTCCGGTTGCCTAGGGAGATTAGAGTATCGGTCGA” it was 7.4 log2 normalized intensity; in that of “ATACGATAATGTCAAACATCTTATATCAACGCCTAGGGAGATTAGAGTATCGGTCGA”, 0.675 log2 normalized intensity.
The value for “TAATTCTTCTTTGAAAGTTTGGTGGACTTTGCCTAGGGAGATTAGAGTATCGGTCGA” was 6.32 log2 normalized intensity; that for “GGTGGACTTTGGCCGTGAAGCCGTCCTGTCGCCTAGGGAGATTAGAGTATCGGTCGA” was 5.03 log2 normalized intensity.
As to “GGGCCAGCAAGAGGTGACCCCAGGGCAAAGGCCTAGGGAGATTAGAGTATCGGTCGA”, the binding signal was determined as 2.92 log2 normalized intensity.
Turning to “CGGCTTGCGTCCCCAGGTGAACTCAGTCCTGCCTAGGGAGATTAGAGTATCGGTCGA”, the binding signal was 1.21 log2 normalized intensity.
On to “ATATTCACTATCTGATCCTTTACAGAGATAGCCTAGGGAGATTAGAGTATCGGTCGA”, for which the binding signal is -0.305 log2 normalized intensity.
As for “TGGACTTTGGAATTAAGGAGATTTGGCTTTGCCTAGGGAGATTAGAGTATCGGTCGA”, the binding signal is 4.84 log2 normalized intensity.
The value for “TAGGGCCTTGCTATGGAGTGGACTTTGGCTGCCTAGGGAGATTAGAGTATCGGTCGA” was 6.16 log2 normalized intensity.
Turning to “CAGCAGACTCAGAAAAATATGTGGACTTCAGCCTAGGGAGATTAGAGTATCGGTCGA”, the binding signal is 2.49 log2 normalized intensity.
The value for “GAGGAGTGGCCATGATGCCATCTGGTGAAGGCCTAGGGAGATTAGAGTATCGGTCGA” was -0.987 log2 normalized intensity; that for “TTTGCTCACTGTAACCTTTGCCCCCCAAGTGCCTAGGGAGATTAGAGTATCGGTCGA” was 8.54 log2 normalized intensity.
As for “GAGTCTGTTGTCTAACATTTTTGACCTTCAGCCTAGGGAGATTAGAGTATCGGTCGA”, the binding signal worked out at 4.09 log2 normalized intensity.
The value for “CCGTCCTGTCCTGGACTTTCCTTTGTTGGGGCCTAGGGAGATTAGAGTATCGGTCGA” was 2.3 log2 normalized intensity.
In the case of “TGCACATTCCCTCCAGCAGGGGATGCCCTTGCCTAGGGAGATTAGAGTATCGGTCGA” it was 2.38 log2 normalized intensity; in that of “CTTTAACGACCTTTGGACTTGAATTATCCTGCCTAGGGAGATTAGAGTATCGGTCGA”, 7.84 log2 normalized intensity; in that of “GGTGTGAGAGGGCAAAGGTCACAGCATTAGGCCTAGGGAGATTAGAGTATCGGTCGA”, 6.76 log2 normalized intensity.
As for “GGGTCAGAACCTGCCCATGACCTTTGGACTGCCTAGGGAGATTAGAGTATCGGTCGA”, the binding signal amounted to 11.1 log2 normalized intensity.
“TTCAAAGGACAGACTTTGGACCTGGCCCTCGCCTAGGGAGATTAGAGTATCGGTCGA”: the binding signal stood at 5.66 log2 normalized intensity.
In the case of “ACTGTAACCTTTGCCCCCCTGGGCTCAAGCGCCTAGGGAGATTAGAGTATCGGTCGA” it was 5.81 log2 normalized intensity.
With “CATTTTTTTCCACCCTCCCCTCCCCCTCCTGCCTAGGGAGATTAGAGTATCGGTCGA”, the binding signal is 6.28 log2 normalized intensity.
In the case of “GCCACCCATCAGTGGACTTTGACCTTGTTTGCCTAGGGAGATTAGAGTATCGGTCGA” it was 10.6 log2 normalized intensity; in that of “TCTGCAAGGCAACTGACCTTTGGATCTGGGGCCTAGGGAGATTAGAGTATCGGTCGA”, 7.21 log2 normalized intensity; in that of “TTGACCTTCGAACCCTTGCCATTTACATCAGCCTAGGGAGATTAGAGTATCGGTCGA”, 5.38 log2 normalized intensity.
The value for “ATTCCTATCGCCCTTCTGTCAAGTCCAAAGGCCTAGGGAGATTAGAGTATCGGTCGA” was -0.648 log2 normalized intensity; that for “TTGCACTGTGCTTTGTTTACTTAACCTTTGGCCTAGGGAGATTAGAGTATCGGTCGA” was 4.05 log2 normalized intensity; that for “GGGCCCTGACCTCAAGTGACCTTTGACCTCGCCTAGGGAGATTAGAGTATCGGTCGA” was 12.1 log2 normalized intensity.
In the case of “AAAATTAAGGTTCAAAGGGAAAAAATAATCGCCTAGGGAGATTAGAGTATCGGTCGA” it was -0.757 log2 normalized intensity; in that of “TTCCCATTCATAAAATTACGCCACAGAGTTGCCTAGGGAGATTAGAGTATCGGTCGA”, -0.871 log2 normalized intensity.

Values taken from PMC10726135, “HNF4α isoforms regulate the circadian balance between carbohydrate and lipid metabolism in the liver”.
